# Out of some 52,000 compounds screened, about 4,300 (8.3%) were called active. Cut-off read from the data, not from the text of the source: active = survival mostly below about 52% (no sharp cut-off); inactive = mostly above about 56%. This excerpt belongs to a sample that is enriched for actives.
# Test system: DeltatarO mutant
# Assay: S. aureus survival, RN4220 and DeltatarO strains – OD600, teichoic acid synthesis inhibitors, primary screen (AID 463173)
# Conditions: S. aureus RN4220 wild type/DeltatarO growth, OD600, 18 h, active compounds read low, screened at 18.75 µg/mL (by protocol)
row,Compound,survival
1,O=C1c2cccc3cccc(c23)N1c1ccccc1,77% (inactive)
2,COc1nnc(-c2ccc(N3CCCCC3)c(NC(=O)c3ccccc3)c2)c2ccccc12,0% (active)
3,O=C(c1cccs1)c1cn(CCOc2ccc(Cl)cc2)c2ccccc12,156% (inactive)
4,Cc1ccn2cc(-c3ccc(C)c(NS(=O)(=O)c4ccc(Cl)cc4)c3)nc2c1,43% (active)
5,COc1ccccc1OC(C)C(=O)Nc1c(C(=O)c2ccc(Cl)cc2)oc2ccccc12 (stereo not given),81% (inactive)
6,CCOc1ccc(S(=O)(=O)Nc2cccc(-c3ccc(N4CCC(C)CC4)nn3)c2)cc1,86% (inactive)
7,CCN(CC)S(=O)(=O)c1ccc2oc(C(=O)N(C)Cc3ccccc3)c(C)c2c1,40% (active)
8,COc1ccc(CCNC(=O)CCCn2c(=O)c3ccccc3n(Cc3ccccc3C#N)c2=O)cc1OC,87% (active)
9,CC(SCc1ccccc1)C(=O)NCc1ccccn1 (stereo not given),77% (inactive)
10,CCc1ccc(-n2c(=O)c3c4c(sc3n(CC(=O)c3ccc(F)cc3)c2=O)CCC4)cc1,81% (inactive)
11,Cc1cccc(NC(=O)CSc2nnc(N)s2)c1,149% (inactive)
12,CC(=O)Nc1cccc(NC(=O)CCn2cnc3cc(C)c(C)cc32)c1,62% (inactive)
13,CN(c1ccc(O)cc1)c1nc(-c2cccs2)cs1,1% (active)
14,CCOC(=O)c1cccc(NC(=O)CCn2c(=O)oc3ccccc32)c1,39% (active)
15,O=C(NCc1ccc(Cl)cc1)c1cnc(N2CCCCC2)c2ccccc12,84% (inactive)
16,O=C(Nc1nnc(S(=O)(=O)N2CCCC2)s1)c1ccccc1Br,36% (active)
17,Fc1ccc(C(NCCc2ccc(Cl)cc2)c2nnc(-c3ccccc3)o2)c(Cl)c1 (stereo not given),-2% (active)
18,COc1ccc(C2CC(=O)c3cnc4c(-c5ccccc5)c(C)nn4c3C2)c(OC)c1 (stereo not given),82% (inactive)
19,O=c1[nH]c(Nc2nc3ccccc3o2)nc2ccccc12,95% (inactive)
20,Cc1ccc2cc(CN(CC3CCCO3)C(=O)C3CCC3)c3nnnn3c2c1 (stereo not given),95% (inactive)
21,O=S(=O)(c1ccc(Cl)cc1)c1nc(-c2cccs2)oc1N1CCCCC1,45% (active)
22,COc1cccc(CNC(=O)CCCn2ncn3c(cc4occc43)c2=O)c1OC,119% (inactive)
23,CCOC(=O)C1CCN(C(c2cccc(F)c2)c2c(O)cc(C)n(CCOC)c2=O)CC1 (stereo not given),135% (inactive)

row,Compound,survival
1,COc1cccc(COC(=O)c2ccc(-c3nnn(Cc4cccc(OC)c4)n3)cc2)c1,67% (inactive)
2,CCc1nn2c(=O)cc(COC(=O)c3ccccc3NC(=O)COc3ccccc3C)nc2s1,72% (inactive)
3,Cc1ccc(C(C)C)c(OCC(=O)Nc2ccc(-c3nc4ncccc4o3)cc2C)c1,54% (inactive)
4,Cc1cccc(C)c1NC(=O)c1oc2ccc3c(c2c1C)C(=O)CC(C)(C)O3,42% (active)
5,Cc1ccc(NC(=O)CSc2n[nH]c(-c3ccc(F)cc3)n2)cc1F,128% (inactive)
6,COc1cccc(Cn2nnc3c(=O)[nH]c(C4CCCN(C(=O)c5ccc(C)cc5)C4)nc32)c1 (stereo not given),90% (inactive)
7,Cc1ccc(C)c(NC(=O)c2cc(=O)c3cc(C)cc(C)c3o2)c1,70% (inactive)
8,Cc1cccc(OCCCCn2c(C3CC(=O)N(c4ccccc4Cl)C3)nc3ccccc32)c1 (stereo not given),10% (active)
9,Cc1ccc(CNC(=O)C2COc3ccccc3C2)cc1 (stereo not given),117% (inactive)
10,CCC(C)NC(=O)Cn1c(=O)n(CCCC(=O)NCc2ccc(C)cc2)c(=O)c2ccccc21 (stereo not given),94% (inactive)
11,Cc1cccc(-c2nnc(SCC(=O)NC3CCCCC3)o2)c1,82% (inactive)
12,O=C(NCCc1csc2nc(-c3ccc(F)cc3)nn12)c1cccc(C(F)(F)F)c1,78% (inactive)
13,Cc1ccc(C2=NN(CC(=O)NCCc3ccc(Cl)cc3)C(=O)CC2)cc1,117% (inactive)
14,COc1ccc(OC)c(NC(=O)Cc2c(C)n(C(=O)c3ccc(Cl)cc3)c3ccc(OC)cc23)c1,74% (inactive)
15,COc1cc(Nc2ncc3c(n2)CCN(Cc2cc(F)cc(F)c2)C3)cc(OC)c1,67% (inactive)
16,COc1cccc(-c2nc(CS(=O)CC(=O)N3CCN(c4cccc(C(F)(F)F)c4)CC3)c(C)o2)c1 (stereo not given),0% (active)
17,CCOc1cccc(C2Nc3ccccc3-c3cc(C)nn32)c1O (stereo not given),195% (inactive)
18,CCNc1nc2ccccc2s1,72% (inactive)
19,CCc1cccc(NC(=O)CN2c3ccccc3S(=O)(=O)c3ccccc32)c1,72% (inactive)
20,CCOc1ccc(C(=O)c2cn(CC(=O)Nc3ccc(OC)cc3)c3cc4c(cc3c2=O)OCO4)cc1,69% (inactive)
21,Cc1ccc2cccc(NC(=O)c3cccc4c(Br)cccc34)c2n1,134% (inactive)
22,O=S(=O)(NC1CCCCC1)c1cc(Cl)ccc1Cl,96% (inactive)
23,CCOC(=O)c1cc(S(=O)(=O)NCc2ccc(Cl)cc2)[nH]n1,87% (inactive)

row,Compound,survival
1,COc1ccccc1CNC(=O)CSc1nc2nc(C)c(Cc3ccccc3C)c(C)n2n1,118% (inactive)
2,Cc1cccc(OCC(=O)N2CCC(c3nc4ccccc4o3)CC2)c1C,81% (inactive)
3,CCC(CC)C(=O)OCc1cc(=O)n2nc(C3CCCCC3)sc2n1,88% (inactive)
4,CCC(=O)C1=C(c2ccccc2)N(C(=O)CC)n2c(nnc2C2CCCCC2)S1,55% (inactive)
5,CCn1c(CNC(=O)c2ccc(OC)cc2)nnc1SCC(=O)Nc1cc(C)ccc1C,112% (inactive)
6,O=C(CSc1ncn[nH]1)N1CCOCC1,73% (inactive)
7,CCC(Oc1ccccc1F)C(=O)Nc1c(C(=O)c2ccccc2)oc2ccccc12 (stereo not given),53% (inactive)
8,COc1cccc(CNS(=O)(=O)c2cc(Br)cc3c2N(C(C)=O)C(C)C3)c1 (stereo not given),128% (inactive)
9,COc1ccc(NC(=O)CSc2nc(-c3ccco3)cc(C(F)(F)F)n2)cc1OC,63% (inactive)
10,Cc1ccc(C)c(N2CCN(S(=O)(=O)c3cnc(N)nc3)CC2)c1,86% (inactive)
11,CCOc1ccc(/C=C/c2nc(C#N)c(NCc3ccc(OC)cc3)o2)cc1,68% (inactive)
12,COC(=O)c1ccccc1NC(=O)CSc1cc(-c2ccccc2)nc(C)n1,71% (inactive)
13,CCOc1ccccc1NC(=O)CSc1nc(-c2cccs2)cc(C(F)(F)F)n1,69% (inactive)
14,CCc1ccc(-c2nn(CC(=O)NC3CCCCC3)c3c2cnc2ccc(OC)cc23)cc1,98% (inactive)
15,O=c1c(NCc2ccccc2Cl)nccn1-c1ccccc1,17% (active)
16,CCOc1ccccc1CNC(=O)c1cccn1-c1nnc(N2CCCC2)s1,102% (inactive)
17,Cc1ccc(O)c(-c2n[nH]c3c2C(c2ccc(F)cc2)N(Cc2ccco2)C3=O)c1 (stereo not given),2% (active)
18,CCOc1cc(-c2nnc(SCC(=O)NCCCOC)nc2-c2ccc(OC)c(OCC)c2)ccc1OC,73% (inactive)
19,Fc1ccc(CNc2nc3c(-c4ccc(F)cc4)nnn3c3ccccc23)cc1,105% (inactive)
20,Cc1cccc(N2CCN(C(=O)Cn3ncc4c5ccccc5n(C)c4c3=O)CC2)c1C,73% (inactive)
21,CCOc1ccc(C(=O)NCC(c2cccs2)S(=O)(=O)c2ccccc2)cc1 (stereo not given),97% (inactive)
22,COc1ccc(CCNC(=O)C(=O)NCC(c2cccs2)S(=O)(=O)c2ccc(C)cc2)cc1 (stereo not given),69% (inactive)
23,Cc1ccc(NC(=O)Cn2c(CCC(=O)O)ccc2-c2cccs2)cc1,56% (inactive)

row,Compound,survival
1,CCC(=O)Nc1ccccc1-c1nc2ccccc2n(C(C)C(=O)Nc2cccc(Cl)c2C)c1=O (stereo not given),42% (active)
2,Cc1cc(C)nc(SCc2noc(-c3ccc(Cl)cc3)n2)n1,97% (inactive)
3,CCN1CCN(CCCNC(=O)c2cc3c(=O)n(CC)c4ccccc4c3s2)CC1,97% (inactive)
4,Fc1ccc(-n2ncc3c(NCCC4=CCCCC4)ncnc32)cc1,83% (inactive)
5,CC(=O)Nc1ccc(S(=O)(=O)N2CCC(NC(=O)Nc3cccc(F)c3)CC2)cc1,91% (inactive)
6,O=C(NCCc1nc2ccccc2n1CCCOc1ccc(Cl)cc1)C1CCCCC1,24% (active)
7,COc1cccc(C(=O)Nc2ccccc2C(=O)OCc2cc(=O)n3c4c(sc3n2)CCCC4)c1,57% (inactive)
8,Cc1cc(C)c(OCC(=O)N(Cc2ccc(N(C)C)cc2)Cc2ccco2)c(C)c1,49% (inactive)
9,Cc1coc2cc3oc(=O)c(CC(=O)NCCc4ccccc4)c(C)c3cc12,84% (inactive)
10,CCOc1ccc(C(=O)NCCc2sc(-c3ccc(F)cc3)nc2C)cc1,90% (inactive)
11,N#Cc1c[nH]n2c(NC3CCCCC3)c(-c3ccccc3F)nc12,56% (inactive)
12,Cc1ccc(NC(=O)c2ccc(NC(=O)N3CCSc4ncccc43)cc2)c(C)c1,86% (inactive)
13,CC[n+]1c(C)sc2sc3ccccc3c21,68% (inactive)
14,N#CN=C(N)CSc1nc(-c2ccccc2)cc(-c2ccccc2)c1C#N,56% (inactive)
15,N#CCCCn1c(=O)oc2ccccc21,100% (inactive)
16,CCC(=O)Nc1cc(-c2cccc(C)c2)nn1-c1ccccc1,83% (inactive)
17,Cc1ccc2c(c1)C(C)(c1ccccc1)CC(C)(C)N2C(=O)c1ccc(F)cc1 (stereo not given),-4% (active)
18,CCOc1ccc(Sc2cc(C(=O)NCCc3ccccc3)c3ccccc3n2)cc1,73% (inactive)
19,CCc1ccc(C(=O)c2cn(CC(=O)Nc3ccc(Cl)cc3)c3cc4c(cc3c2=O)OCO4)cc1,146% (inactive)
20,Cn1nnc2c(NCc3c(F)cccc3F)ncnc21,80% (inactive)
21,O=C(CCn1cnc2onc(-c3ccc(F)cc3)c2c1=O)Nc1cccc(C(F)(F)F)c1,96% (inactive)
